Source: PubChem (National Center for Advancing Translational Sciences (NCATS))
The list is a sample of the results.
LmPK act – qHTS Assay for Activators of Leishmania Mexicana Pyruvate Kinase (LmPK); Q27686; purified LmPK, Kinase-Glo ATP luminescence, 1 h; activity change, negative = inhibition, % at 57.5 µM; 290,000 tested, under 10 active; AID 1722, 2009; calls by dose curve
Target sequence (Q27686 whole entry, looked up): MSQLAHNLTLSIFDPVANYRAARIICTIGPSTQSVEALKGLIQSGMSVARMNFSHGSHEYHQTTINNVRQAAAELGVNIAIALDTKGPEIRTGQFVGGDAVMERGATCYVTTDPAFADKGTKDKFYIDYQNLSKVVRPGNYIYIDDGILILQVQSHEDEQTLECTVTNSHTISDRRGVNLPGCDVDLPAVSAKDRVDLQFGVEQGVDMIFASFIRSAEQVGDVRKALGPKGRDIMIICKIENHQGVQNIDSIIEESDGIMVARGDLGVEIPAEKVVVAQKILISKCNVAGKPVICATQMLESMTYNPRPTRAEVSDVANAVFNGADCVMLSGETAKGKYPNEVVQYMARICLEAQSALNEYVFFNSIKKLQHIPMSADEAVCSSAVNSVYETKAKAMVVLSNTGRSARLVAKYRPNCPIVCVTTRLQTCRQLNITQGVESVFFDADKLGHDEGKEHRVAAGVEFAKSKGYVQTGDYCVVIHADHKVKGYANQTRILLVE
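Coupled luminescent assay: ATP produced by LmPK (0.1 nM) from ADP (0.1 mM, ~10-fold below Km) and PEP (0.5 mM, at Km) after 1 h RT, detected with Kinase-Glo. Data scaled between no-enzyme and uninhibited controls.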
* hit, by the source's call.

SMILES	LmPK act
C=CCN1C(=O)/C(=c2\sc3nc(=O)c(Cc4ccccc4Cl)nn3c2=O)c2ccccc21	-49
CC(=O)Oc1ccc(/C=C2/CCc3ccccc3C2=O)cc1	-101
Cc1ccc(SCc2cn3c(C)csc3n2)cc1	-57
CC(C)(C)C1=CC=C(C(C)(C)C)C(=O)C1=O	-68
CCCC(=O)Nc1cnc(NC(=O)c2cccc(F)c2)cc1C	-48
COc1ccc(C(=O)Nc2cc(OC)nc(OC)n2)cc1	-52
c1coc(-c2nnc(-c3ccco3)nn2)c1	-30
CC(C)n1c(=S)[nH]c2cc(Cl)ccc21	-51
COC(=O)c1sccc1NC(=O)Nc1ccc(OC)cc1	-52
Oc1ccc(N2CCN(Cc3c(-c4ccccc4)nc4ccccn34)CC2)cc1	-40
CCCCN(C)C(=O)c1cc2cc3ccc(OC)cc3nc2s1	-75
COc1cc(-c2n[nH]c(=S)n2-c2ccc(Br)cc2)cc(OC)c1OC	-79
CCOc1ccc(Cc2c(C)[nH]c3ccc(C(=O)O)cc3c2=S)cc1	-43
CCCCc1ccc(NC(=O)C(C)CC)cc1 (centres undefined)	-48
OCc1c[nH]c(=S)n1CCOc1cccc(C(F)(F)F)c1	-35
COc1ccc2nc(/N=C/c3c(C)[nH]n(-c4ccc(C)cc4)c3=O)sc2c1	-81
S=c1[nH]nc(C23CC4CC(CC(C4)C2)C3)n1Cc1ccco1	-34
CCOc1ccc(/C=N/NC(=O)c2[nH]ncc2Br)c(O)c1	-87
COc1cccc(C(=O)Nc2ccc(C(F)(F)F)n(C)c2=O)c1	-43
CC1=C(C#N)C(=O)N(C2CCS(=O)(=O)C2)C(=O)/C1=C\c1ccco1 (centres undefined)	-31
N#CC(Cc1ccc(OC(F)F)cc1)c1nc2ccccc2[nH]1 (centres undefined)	-44
CC1=C/C(=C(\c2cc(C)c(O)c(Br)c2)c2ccccc2S(=O)(=O)O)C=C(Br)C1=O	-93
CCc1cc(-c2n[nH]c(=S)n2-c2ccccc2C)cs1	-81
CCc1ccc(C2=NN(C(C)=O)C(c3ccco3)C2)cc1 (centres undefined)	-60
COc1cccc(-c2ccc(SCc3ccccn3)nn2)c1	-64
SMILES	LmPK act
O=c1c(Cl)c(N2CCOCC2)cnn1-c1nc2ccccc2[nH]1	-35
O=C(N=Nc1c(O)[nH]c2ccccc12)c1ccco1	-72
O=[N+]([O-])c1ccc(Sc2cccc[n+]2[O-])c2nonc12	-39
Cc1ccc(-n2c(-c3c(-c4ccccc4)noc3C)n[nH]c2=S)cc1	-76
S=c1[nH]nc(CCc2ccccc2)n1-c1ccccc1	-73
CN=c1scc(-c2ccc(F)cc2)n1/N=C/c1ccc(O)c(O)c1	-54
CCCCc1n[nH]c(=S)n1Cc1ccc(C)cc1	-39
O=C(Nc1ccc2[nH]ccc2c1)c1ccc(F)cc1	-36
Fc1ccccc1Nc1nc2ccccc2o1	-84
CC(=O)NS(=O)(=O)c1ccc(Nc2ccc([N+](=O)[O-])c3nonc23)cc1	-30
C=CC[n+]1ccc(/C=C2\C=Cc3cc(C)ccc3N2CC)c2ccccc21	-39
CSc1ccc(/C=C/C(=O)c2c(O)cc(C)oc2=O)cc1	-30
Cc1ccc(-c2cnc3ccccc3n2)cc1C	-37
Cc1ccc(-c2ccc(=O)n(CCC(=O)N3CCN(c4cccc(C)c4)C(C)C3)n2)cc1 (centres undefined)	4
O=C(Nc1ccccc1)Nc1ccc(C(=O)N2CCOCC2)cc1	-86
C/C(=N\O)c1sc(-c2ccccc2)nc1C	-59
c1csc(-c2nc(CN3CCSCC3)cs2)c1	-61
O=C(NCc1ccccc1)c1cc2ccc(O)cc2oc1=O	-34
CC1(C)CC(=O)c2sc(NC(=O)c3cccs3)nc2C1	-48
CCOc1cc(/C=N/N=C2/NC(=O)C(CC(=O)O)S2)ccc1OCc1ccccc1Cl (centres undefined)	-80
O=C(O)c1ccc(N2Cc3ccccc3C2)cc1O	-62
O=C(/C=C/c1ccnc2ccccc12)c1cccs1	-59
CC(C)OCCCn1c(-c2ccc(Br)cc2)c[nH]c1=S	-64
O=C1NN(c2ccccc2)C(=O)/C1=C\c1ccc(-c2cc([N+](=O)[O-])ccc2O)o1	-61
C=CCn1c(-c2cc3cccc(OC)c3o2)n[nH]c1=S	-50
SMILES	LmPK act
COc1cccc(Cc2n[nH]c(=S)n2Cc2ccco2)c1	-45
Cn1ccs/c1=N\C(=O)Nc1ccccc1	-34
COc1cccc(-c2n[nH]c(=S)n2Cc2ccco2)c1	-34
c1ccc(-c2ccc(-c3nccc4ccccc34)[nH]2)cc1	-60
C/C(=N/OC(=O)c1ccc(C(F)(F)F)cc1)c1oc(C)nc1C	-40
COc1ccc(/C=N/NC(=O)c2nonc2C)cc1	-102
O=C(CSc1ccccn1)N1CCc2ccccc21	-33
S=c1[nH]nc(-c2cccc3ccccc23)n1-c1cccnc1	-72
CC(C)N=C1NN=C(c2ccc(F)cc2)CS1	-59
Cc1ccc(-n2[nH]c(C)c(/C=N/Nc3ccc([N+](=O)[O-])cc3[N+](=O)[O-])c2=O)cc1	-52
Cn1cccc1/C=N/NC(=O)c1ccn[nH]1	-31
COc1ccc(-c2cc(C(=O)Nc3cccc(O)c3)no2)cc1	-30
N/C(=N\OC(=O)CCC1CCCC1)c1ccccn1	-54
O=C(Cc1ccccc1)NCc1n[nH]c(=S)n1-c1ccc(Br)cc1	-35
COc1ncccc1-c1nnn(-c2ccccc2)n1	-57
CN1CCSc2ccc(C(=O)Nc3cccc(F)c3)cc21	-35
